Source: PubChem BioAssay
RE007 growth inh – less growth of the S. pombe RE007 Vpr strain. S. pombe RE007 Vpr strain, BacTiter-Glo ATP luminescence, 24 h. Potency, µM (series often up to 92.2 µM), inactives show at the top dose activity change, negative = less growth, hits mostly inhibitors. actives 0.21% (n = 360,000); active = well fitted falling curve with a large enough effect; inconclusive = small, poorly fitted or top-dose-only effect; inactive = no such curve, though single readings can be large or run the other way; also: nearly all actives have a fitted effect of over 50% in size
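Fission yeast strain RE007, carrying one chromosomally integrated HIV-1 vpr copy, was seeded at OD 0.01 in PMG+AL medium with 23 nL pinned compound. After 24 h at 30 °C and 99% humidity, viability was read by BacTiter-Glo luminescence.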
HCV inhibitor – inhibitors of hepatitis C virus infection | Huh7.5.1 HCVcc-Cre infection, luciferase reporter, 44 h | Potency, µM (series often up to 41.8 µM), for the others: at the highest dose activity change, negative = inhibition, usual class: inhibitors | actives 3.4% (n = 340,000)
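After 44 h co-culture of compound, cells and HCVcc-Cre (~0.5 moi), substrate is added for 15 min at room temperature and luciferase measured over 15 sec. Cells were seeded at 1,000/well and pre-cultured 4 h.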
FMDV antiviral – foot and mouth disease virus antiviral activity; FMDV antiviral cell-based qHTS; actives 1.2% (n = 410,000); Potency, µM (top dose mostly 57.9 µM), for inactives: at the highest dose activity change, negative = inhibition, actives largely listed as inhibitors; calls by dose curve; tested in HEK293T cells; also: read-out not given here; nearly all actives have a fitted effect of over 45% in size
LASV entry inh – inhibitors of Lassa virus binding or cell entry | AID 540256 | Lassa virus pseudotype entry inhibition, cell reporter | actives 1.2% (n = 300,000) | Potency, µM (highest dose often 37.9 µM), for the others: at the highest dose activity change, negative = inhibition, hits mostly inhibitors; calls by dose curve; tested in HEK293 cells; also: nearly all actives have a fitted effect of over 50% in size
MARV entry inh – blocks Marburg virus binding to or entry into cells | Marburg virus pseudotyped entry inhibition, cell reporter | Potency, µM (titrated, usually from 37.8 µM), inactives show at the top dose activity change, negative = inhibition, usual class: inhibitors | actives 1.8% (n = 300,000) | AID 540276; calls by dose curve; tested in HEK293 cells
Sm TGR block – S. mansoni TGR enzyme inhibition; actives 3% (n = 360,000); Q962Y6; Potency, µM (series often up to 114 µM), without a hit: top-dose activity change, negative = inhibition, actives largely listed as inhibitors; purified TGR, DTNB reduction, TNB absorbance 405 nm; also: nearly all actives have a fitted effect of over 60% in size
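Kinetic colorimetric format: TGR-catalysed, NADPH-driven DTNB reduction monitored via TNB absorbance. Enzyme dispensed at 20 nM; compound exposure 15 min at room temperature before reaction start.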
* marks the source's active call; other numbers are inactive results; ? = inconclusive; . = not tested or not shown; [ ] = another dose, or the depositor's remark. A selection: hits, their analogues and other compounds. The true share with any hit is near 7.2%. Unless noted, calls follow the shape of the dose curve; as a rule, active = well fitted curve in the direction sought with a large enough effect; inconclusive = small, poorly fitted or top-dose-only effect, or another doubt; inactive = no such curve, though single readings can be large; an effect the other way counts as inactive or inconclusive. % is scaled to controls: 0 for no effect and ±100 for the full control effect; potency is read from the fitted curve at half-maximal effect.

SMILES	RE007 growth inh	HCV inhibitor	FMDV antiviral	LASV entry inh	MARV entry inh	Sm TGR block
COc1ccc(-c2cc(N)n(S(=O)(=O)c3ccc(F)cc3)n2)cc1OC	-3%	10µM*	?	.	.	5%
CN(C)C(=O)C(CCN1CCC(O)(c2ccc(Cl)cc2)CC1)(c1ccccc1)c1ccccc1	-11%[18.4 µM]	?	-18%	4.1µM*	4.1µM*	6%
COc1ccc2c(c1)c1c(c(=O)n(-c3ccccc3C)c(=O)n1Cc1cccc(C(F)(F)F)c1)n2C	.	.	-21%	18%[46.1 µM]	.	-1%
CC1=C(C(=O)N2CCCCCC2)CC(CC(=O)NCC2CCCCC2)C(=O)N1Cc1ccc(F)cc1 (stereo unspecified)	4%	.	-8%	.	.	.
CCOC(=O)c1c(-c2ccc(C)o2)csc1NC(=O)COC(=O)c1cccs1	-3%	?	?	?	10%[46.1 µM]	14µM*
Nc1c(Cl)cc(C(=O)NC2CC2)cc1Cl	31%	-2%	-1%	0%[46.1 µM]	11µM*	.
Cc1ccc(CN2CCc3nnc(C(C)NC(=O)c4cc(F)ccc4F)n3CC2)o1 (stereo unspecified)	.	.	-6%	.	.	.
O=C(COC(=O)/C=C/c1ccco1)Nc1ccc(F)cc1Cl	-15%	-10%	10%	-7%[46.1 µM]	0%[46.1 µM]	32µM*
CCOC(=O)c1ccc(-c2ccc(/C=N/NC(=O)CN(c3ccccc3Br)S(C)(=O)=O)o2)cc1	.	11µM*	-28%	14%	?	6%
Cc1ccc(NC(=O)Cn2c(=O)n(Cc3ccc(F)cc3)c(=O)c3cccnc32)cc1C	.	.	-23%	.	9%[46.1 µM]	-2%
COc1ccc2c3c([nH]c2c1)C(C)NCC3 (stereo unspecified)	-5%	-16%	-23%	.	.	11µM*
CCN(CC)CCOC(=O)c1ccc(NC(=O)c2cc3c(s2)-c2ccccc2OC3)cc1	.	.	-27%	.	?	13%
N#C/C(=C\c1c(Oc2ccc(Cl)cc2)nc2ccccn2c1=O)C(=O)NC1CCS(=O)(=O)C1 (stereo unspecified)	-5%	-28%	20µM*	3.5µM*	?	-17%
COc1ccccc1/C=C1/SC(=S)N(CCC(=O)Nc2cccnc2)C1=O	4%	?	?	.	.	-14%
CCOC(=O)C1CCN(C(=O)c2ccc3c(c2)NC(=O)/C(=C/c2ccccc2)S3)CC1	15%	11µM*	-6%	.	.	-22%
CN1CCN(c2ccccc2NC(=O)c2ccc(OCc3ccccc3)cc2)CC1	-8%	11µM*	-2%	?	-19%[46.1 µM]	8%
COc1ccc(CN2CCC(n3cc(C(=O)N4CCCC4)nn3)CC2)c(OC)c1C	.	.	-13%	.	.	.
CC=COC(=O)N[C@@H](c1ccccc1)[C@]1(C(C)=O)CCCC1=O	.	.	.	?	-6%[14.2 µM]	.
Cc1ccc(-c2nonc2NC(=O)c2ccc(F)cc2)cc1C	.	.	-20%	-1%[46.1 µM]	5%[46.1 µM]	-1%
CCCC(=O)OCCNc1cc(Sc2nc3ccccc3[nH]2)c2nonc2c1[N+](=O)[O-]	-5%	?	?	?	?	0.5µM*
COc1c(C)cccc1C(=O)Nc1ccc(N2CCN(C(=O)c3ccccc3C)CC2)cc1	6%	7.9µM*	?	?	?	0%
Cc1oc(-c2ccccc2Cl)nc1CS(=O)(=O)CC(=O)N1CCOCC1	-2%	-2%	-18%	.	.	?
CN(C)c1ccc(C(CNS(=O)(=O)c2ccc(Cl)cc2)N2CCOCC2)cc1 (stereo unspecified)	.	.	-7%	-24%[46.1 µM]	.	-18%
COc1ccc(CCN2C(=O)CC(Nc3ccc(N4CCOCC4)cc3)C2=O)cc1OC (stereo unspecified)	4%	-10%	?	-8%	?	20µM*
COc1ccc(CCN2CCC(Nc3nc4ccccc4n3Cc3ccc(F)cc3)CC2)cc1	-14%[18.4 µM]	16µM*	0%	?	4.1µM*	10%
SMILES	RE007 growth inh	HCV inhibitor	FMDV antiviral	LASV entry inh	MARV entry inh	Sm TGR block
Cc1cc(C(=O)CSc2nnc(-c3cccs3)o2)c(C)n1-c1ccccc1	5%	8.9µM*	11µM*	-18%	?	-16%
O=[N+]([O-])c1ccc2c(c1)C(N1CCOCC1)/C(=C/COc1ccc3ccccc3c1Br)O2 (stereo unspecified)	-17%	-18%	?	?	13µM*	-15%
COc1cc(/C=N/c2oc(C)c(C)c2C#N)cc(Br)c1O	14%	12%	11%	.	.	11µM*
Fc1ccc(C(CCNCc2cccs2)c2ccco2)cc1 (stereo unspecified)	-8%	-4%	62%	-1%	7.9µM*	-2%
O=c1/c(=C/c2ccco2)sc2n1CN(c1cccc(Br)c1)CN=2	15%	-30%	-14%	?	-8%	25µM*
CCN(CC)S(=O)(=O)c1cccc(NC(=O)c2ccc(Br)cc2)c1	1%	8.9µM*	25µM*	-26%	-46%[46.1 µM]	5%
O=C(Nc1ccc2oc(-c3cccnc3)nc2c1)c1ccco1	0%	-4%	23%	?	15%	50µM*
CCOc1ccc(NC(=O)N2CCC(CN3CCc4ccccc4C3)CC2)cc1	.	.	-5%	15%[46.1 µM]	.	1%
CCOc1ccccc1N1Cc2ccccc2C1	8%	-27%	-15%	-2%	-9%[46.1 µM]	13µM*
CCOC(=O)c1[nH]c(C)c(C(=O)OCc2ccccc2F)c1C	-6%	3.2µM*	4%	5.6µM*	?	12%
CCc1c(C(=O)NCc2ccccc2Cl)[nH]c(C)c1C(C)=O	10%	-23%	39%	?	?	2%
CCOc1ccccc1NC(=O)Cn1cnc2sc(C)c(S(=O)(=O)N3CCC(C)CC3)c2c1=O	.	.	-30%	15%[46.1 µM]	5%[46.1 µM]	8%
Cc1nn(Cc2ccc(Cl)cc2)c(C)c1NC(=O)c1cc(-c2ccc3c(c2)OCO3)on1	-5%	32µM*	?	-18%	?	4%
O=C(CN1C(=O)COc2ccc(S(=O)(=O)N3CCOCC3)cc21)N1CCN(c2cccc(C(F)(F)F)c2)CC1	.	.	-29%	6%[46.1 µM]	?	-14%
Cc1onc(-c2c(Cl)cccc2Cl)c1C(=O)NC1CCCCC1	3%	13µM*	-20%	?	?	-3%
O=C1S/C(=C\c2ccc(N3CCOCC3)o2)C(=O)N1Cc1c(F)cccc1Cl	-19%	?	.	-14%	-15%	2.8µM*
CSc1ccccc1OCc1cc(C(=O)N2CCN(c3ncccn3)CC2)no1	-1%	?	3%	.	.	40µM*
Fc1ccc(Oc2nccc(-c3ccc(Cl)cc3)n2)cc1	-8%	-12%	6%	?	21%[46.1 µM]	-3%
CCCCn1cc(S(=O)(=O)c2ccc(OC)cc2)c(=O)c2cc(F)c(N3CCCC3)cc21	.	.	0%	18%[46.1 µM]	.	3%
O=C(Nc1ccccc1Cl)c1ccc([N+](=O)[O-])o1	?	?	-11%	?	13µM*	?
CC(C)(C)C(=O)/C(=C/c1ccc(Cl)cc1)n1cncn1	-20%	?	16µM*	.	.	?
COc1ccc(S(=O)(=O)Nc2cc3c(cc2NCc2ccccc2)n(C)c(=O)n3C)cc1OC	.	.	24%	13%[46.1 µM]	22%[46.1 µM]	-7%
